Bioassay records from PubChem.
Shown are actives, neighbours in structure and some others; about 1.2% of the full set was active somewhere.
RAD52 inh: inhibitors of human RAD52 DNA annealing | P43351 | recombinant RAD52 DNA annealing, FRET fluorescence | inhibition, % at 18.7 µM | actives 0.46% (n = 360,000) | AID 651710;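 active = every replicate showing at least 50% inhibition; inconclusive = mean inhibition at least 50% but not in every replicate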
Target sequence (P43351 whole entry, looked up): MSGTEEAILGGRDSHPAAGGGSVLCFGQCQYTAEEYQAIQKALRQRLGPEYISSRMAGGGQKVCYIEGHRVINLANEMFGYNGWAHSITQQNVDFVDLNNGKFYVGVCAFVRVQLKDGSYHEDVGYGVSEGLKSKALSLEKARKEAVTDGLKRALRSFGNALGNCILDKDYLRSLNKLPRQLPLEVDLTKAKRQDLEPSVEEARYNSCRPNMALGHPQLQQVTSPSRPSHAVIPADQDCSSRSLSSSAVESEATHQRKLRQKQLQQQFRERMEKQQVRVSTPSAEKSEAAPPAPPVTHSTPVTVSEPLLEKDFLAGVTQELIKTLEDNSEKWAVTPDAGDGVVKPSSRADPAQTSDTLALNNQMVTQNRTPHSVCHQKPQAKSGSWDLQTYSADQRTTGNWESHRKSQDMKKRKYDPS
RAD54 branch: inhibitors of human RAD54 branch migration; AID 602329; actives 0.14% (n = 360,000); Q92698; RAD54 Holliday junction branch migration, FAM/BHQ fluorescence; inhibition, % at 10.4 µM;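 active = mean normalized replicate activity at least 40 and at least half of replicates scoring 40 or more; inconclusive = only one of the two criteria met; inactive = mean below 40 and under half of replicates reaching 40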;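 also: inhibitors cause a drop in the FAM fluorescence signal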
MLL AF4-AF9 inh: inhibitors of human MLL-AF4/AF9 interaction | P42568 | AlphaScreen, biotin-AF4 peptide binding to FLAG-AF9 | inhibition, % at 10 µM | actives 0.47% (n = 350,000) | AID 651704;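 active = every replicate reaching a set inhibition limit, whatever the replicate mean, cut at about 25% in these data; inconclusive = mean inhibition reaches that limit but some replicates miss it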
N-glyco inh: blocks N-linked glycosylation in D54 reporter cells | D54 ERlucT glycosylation luciferase reporter, 24 h; percent of 100 nM tunicamycin response | reporter increase, % at 12.5 µM | actives 0.23% (n = 360,000) | AID 588692;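 active = mean luciferase reporter signal, scaled so untreated is 0 and the glycosylation-blocking control 100, at or above a set limit in every replicate; inconclusive = mean reaches the limit but not every replicate does; inactive = mean below the limit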;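 also: luciferase carries N-glycosylation sites so blocking glycosylation raises the light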
Casp6 inh: caspase-6 (human) enzyme inhibition; inhibition, % at 12.5 µM; purified caspase-6, Z-VEID-R110 cleavage fluorescence; P55212; actives 0.53% (n = 350,000);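 active = mean inhibition across replicates at least about 35%, with every replicate also reaching that limit, limit read from the data; inconclusive = only one of the two criteria met; inactive = neither criterion met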
Target sequence (P55212 24-179 limits assumed): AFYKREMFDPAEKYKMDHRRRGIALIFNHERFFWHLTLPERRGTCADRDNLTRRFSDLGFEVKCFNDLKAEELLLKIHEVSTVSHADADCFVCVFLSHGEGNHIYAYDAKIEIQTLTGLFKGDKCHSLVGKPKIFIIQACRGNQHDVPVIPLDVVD
Target sequence (P55212 194-293 limits assumed): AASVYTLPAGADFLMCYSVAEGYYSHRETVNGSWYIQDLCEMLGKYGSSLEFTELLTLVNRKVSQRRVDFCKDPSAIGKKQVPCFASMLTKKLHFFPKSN
Each line names hits and unclear results; the compound was inactive in the other large screens.

O=C1C(=Cc2cn(-c3ccccc3)nc2-c2ccc(OCc3ccccc3F)cc2)SC(=S)N1CCS(=O)(=O)O	Casp6 inh 74.9
COc1ccc(C)cc1Nc1n[n+](-c2ccccc2)c(-c2cc(OC)c(OC)cc2Br)s1	none
NC(=O)c1ccc(N=Cc2ccc([N+](=O)[O-])s2)cc1	N-glyco inh 43.9 (no result: RAD54 branch)
COc1ccc(CN2CC3(C2)CN(C(=O)Nc2ccc(F)cc2)[C@@H](CO)c2[nH]c4cc(OC)ccc4c23)cc1	MLL AF4-AF9 inh 43.9 (no result: RAD52 inh, RAD54 branch, N-glyco inh, Casp6 inh)
C[C@@H]1CCCCO[C@@H](CN(C)Cc2ccc(C(F)(F)F)cc2)[C@@H](C)CN([C@@H](C)CO)C(=O)c2cc(N(C)C)ccc2O1	none (no result: N-glyco inh)
COc1ccc(-c2nn(-c3ccccc3)cc2/C=C2/SC(=S)N(CCC(=O)O)C2=O)cc1	Casp6 inh 46.5
O=C(NCC1CCCO1)C(c1ccc(F)cc1)N(CC1CCCO1)C(=O)c1ccc(-c2ccccc2)[nH]1 (centres undefined)	Casp6 inh 48.3 (no result: RAD54 branch)
Cc1cc2nc3s/c(=C/c4ccc(-c5ccccc5C(=O)O)o4)c(=O)n3c2cc1C	Casp6 inh 36.0
CN1CCN(CC(=O)Nc2ccc(Cl)cc2Cl)CC1	Casp6 inh 43.2
COc1ccc(S(=O)(=O)Nc2ccc3c(c2)C(=O)N([C@@H](C)CO)C[C@@H](C)[C@H](CN(C)Cc2ccc(C(=O)Nc4ccccc4N)cc2)OCCCC[C@@H](C)O3)cc1	RAD52 inh 55 (no result: N-glyco inh)
O=C1Cc2ccccc2C(=O)N1c1cccc(Cl)c1	Casp6 inh 35
Cc1ccc(-n2c(-c3ccc(Br)cc3)c[n+]3c2CCc2ccc4cccnc4c2-3)cc1	RAD54 branch 88.1, N-glyco inh 40.0 (no result: RAD52 inh, MLL AF4-AF9 inh, Casp6 inh)
COc1ccc(CN(C)C[C@@H]2OCCCC[C@@H](C)Oc3ccc(NS(=O)(=O)c4ccc(Cl)cc4)cc3C(=O)N([C@@H](C)CO)C[C@@H]2C)cc1	RAD52 inh 56 (no result: N-glyco inh)
CCOc1ccccc1CNC(=O)CCCc1cn(C)c2ccccc12	MLL AF4-AF9 inh 48.9
O=C(NCc1ccccc1F)[C@@H]1[C@@H](CO)[C@@H]2Cn3c(cccc3=O)[C@@H]2N1C(=O)CC1CC1	none (no result: N-glyco inh)
CC(=O)c1ccc(NC(=O)[C@@H]2CCCN2C(=O)OC(C)(C)C)cc1	Casp6 inh 56
C#CCOCCOCCOCCNc1nc(N2CCN(C(=O)CCCCCCCCCCNC(=O)[C@@H](CCSC)n3cc(CCO)nn3)CC2)nc(N2CCN(C(=O)CCCCCCCCCCNC(=O)[C@H](CCSC)n3cc(CCO)nn3)CC2)n1	none
Cc1ccc(-n2cc(CNCCCn3ccnc3C)c(-c3ccc(F)cc3)n2)cc1	MLL AF4-AF9 inh 26.4
COC(=O)c1ccc(CNC(=O)COC(=O)c2ccccc2-c2ccccc2)cc1	Casp6 inh 59.2
CN(C)CCN(C(=O)c1ccc(S(=O)(=O)N(C)c2ccccc2)cc1)c1nc2cc3c(cc2s1)OCCO3	none
Cc1ccc(/C=C2/Sc3ccccc3N(CC(=O)NCC3CCCO3)C2=O)cc1 (centres undefined)	none (no result: RAD52 inh, MLL AF4-AF9 inh, Casp6 inh)
C[C@@H]1CCCCO[C@H](CN(C)Cc2ccc(C(=O)O)cc2)[C@H](C)CN([C@@H](C)CO)C(=O)c2cc(NC(=O)c3ccncc3)ccc2O1	RAD52 inh 100.9 (no result: N-glyco inh)
CNC[C@H]1Oc2ccc(NS(=O)(=O)c3ccc(Cl)cc3)cc2C(=O)N([C@@H](C)CO)C[C@H]1C	none (no result: N-glyco inh)
COc1ccc2c(C)cc(SCC(=O)Nc3nsc(-c4ccc(C)cc4)n3)nc2c1	Casp6 inh 49.3
C[C@@H](NC(=O)c1ncn2c1c(=O)[nH]c1ccc(Br)cc12)c1ccccc1	N-glyco inh 33.1
Cc1cc2c(cc1C)C(=O)CCC2	none
Cc1ccc(C)c(NC(=S)NC(NC(=O)Cc2cccc3ccccc23)C(Cl)(Cl)Cl)c1 (centres undefined)	N-glyco inh 73.5 (no result: RAD52 inh, MLL AF4-AF9 inh, Casp6 inh)
O=C([C@H]1[C@H](CO)[C@H]2Cn3c(cccc3=O)[C@H]2N1Cc1cc(F)ccc1F)N1CCOCC1	Casp6 inh 36.6 (no result: N-glyco inh)
COc1ccc2c3c(n(C)c2c1)[C@@H](CO)N(Cc1ccccc1)CC31CCN(C(=O)C2CC2)CC1	none (no result: RAD54 branch, N-glyco inh, Casp6 inh)
O=[N+]([O-])c1ccc(Nc2c3ccccc3nc3ccccc23)cc1	none (no result: RAD54 branch, Casp6 inh)
COc1cccc(C2CC(=O)NC(SC)=C2C#N)c1 (centres undefined)	MLL AF4-AF9 inh 25.4
Cc1[nH]nc2c1C(c1ccc(-c3ccccc3C#N)o1)C(C#N)=C(N)O2 (centres undefined)	N-glyco inh 25.4 (no result: RAD52 inh, MLL AF4-AF9 inh, Casp6 inh)
CO[C@H]1CN(C)C(=O)c2cc(NC(=O)Nc3ccccc3)ccc2OC[C@@H](C)N(C(=O)CC2CC2)C[C@H]1C	none (no result: N-glyco inh, Casp6 inh)
COc1ccc2cc3[n+](cc2c1O)CCc1cc2c(cc1-3)OCO2	none (no result: RAD54 branch, N-glyco inh)
Cc1ccc(-c2ccc(C3C(C#N)=C(N)Oc4n[nH]c(C)c43)o2)cc1 (centres undefined)	none (no result: RAD52 inh, MLL AF4-AF9 inh, Casp6 inh)
O=C(O)c1cccc2c1C(=O)c1ccc(-c3ccc(OC(F)(F)F)cc3)cc1S2(=O)=O	none
Cn1c(SCC(=O)c2ccc(F)cc2)ncc(C(=O)Nc2ccccc2)c1=O	N-glyco inh 36.1
CC(C)(C)NC(=O)C1CCN(S(=O)(=O)c2cccc3nsnc23)CC1	Casp6 inh 55.0
CCOc1ccccc1CNC(=O)CCc1cn(C)c2ccccc12	none
CN1CCN(C(=S)c2cn(Cc3cccc(F)c3)c3ccccc23)CC1	none (no result: RAD54 branch)
Cc1cccc(Nc2c3c(nc4ccccc24)CCC3)c1	none (no result: MLL AF4-AF9 inh)
Cc1noc(C)c1NC(=O)Nc1cccc2c1O[C@H](CN(C)CC1CCCCC1)[C@@H](C)CN([C@H](C)CO)C2=O	none (no result: N-glyco inh)
C[C@@H]1CN([C@@H](C)CO)C(=O)c2cc(-c3ccccc3)cnc2O[C@@H]1CN(C)Cc1ccccc1	none (no result: N-glyco inh)
CC(NC1=CC(=O)c2cccnc2C1=O)C(O)c1ccccc1 (centres undefined)	Casp6 inh 100 (no result: RAD54 branch)
C[C@@H](NC(=O)C[C@@H]1CC[C@@H](NC(=O)c2cccnc2)[C@@H](CO)O1)c1ccccc1	none (no result: N-glyco inh)
Oc1ccc(Nc2nc3ccccc3nc2Nc2ccc(O)cc2)cc1	N-glyco inh 50.4 (no result: RAD52 inh, MLL AF4-AF9 inh, Casp6 inh)
